Screens from PubChem.
MenB inh – blocks the Mycobacterium tuberculosis MenB enzyme | AID 540299 | 100,000 compounds, 0.43% hits | P9WNP5 | inhibition, % (test concentration not listed) | MenB enzyme assay, absorbance read-out; in the data active = inhibition above about 21%, passing the limit was not always enough
Target sequence (P9WNP5 whole entry, looked up): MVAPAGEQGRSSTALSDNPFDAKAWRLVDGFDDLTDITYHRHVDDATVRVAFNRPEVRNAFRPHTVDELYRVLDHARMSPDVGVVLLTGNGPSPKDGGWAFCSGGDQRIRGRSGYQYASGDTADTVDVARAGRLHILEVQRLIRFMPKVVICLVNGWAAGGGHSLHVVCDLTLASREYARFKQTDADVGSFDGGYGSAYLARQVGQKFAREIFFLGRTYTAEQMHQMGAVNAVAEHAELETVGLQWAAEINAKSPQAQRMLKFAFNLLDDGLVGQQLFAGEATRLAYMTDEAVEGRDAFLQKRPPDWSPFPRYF
AID504770 – growth inhibitors of E. coli YBA685 in a screen for V. cholerae RctB (chromosome II replication) inhibitors; z-score (concentration not given with the values); AID 504770; 130,000 compounds, 0.27% hits; E. coli YBA685 rctB-dependent plasmid, OD600 growth, 3 h; stronger effect = lower value; in the data active = z-score below about -2, passing the limit was not always enough
MbtI inh – MbtI salicylate synthase inhibition. purified MbtI enzyme, fluorescence intensity read-out. inhibition, % (concentration not given with the values). 100,000 compounds, 0.89% hits; in the data active = inhibition mostly above about 56%, no sharp cut-off; inactive = mostly below about 77%
PV pol inh – poliovirus RNA polymerase inhibition. % elongation, % (compound at 16.7 µg/mL). 150,000 compounds, 0.66% hits. poliovirus polymerase elongation, fluorescence polarization; stronger effect = lower value. P03300; in the data active = % elongation below about 90%
Each line names hits and unclear results; the compound was inactive in the other large screens. In the library only some 1.4% were active in any assay of this set; here they are far more common.

CCCNC(=O)c1nc(-c2ccc(Cl)cc2)n2c1CCCCC2	none
CCOC(=O)c1cnc2ccc(Cl)cc2c1-c1ccccc1	none (no result: MenB inh, MbtI inh, PV pol inh)
Cn1c(O)c(/C=C/c2ccc3ccccc3n2)c(=O)[nH]c1=O	none
CNC(=O)c1sc(CN2C(=O)c3ccccc3S2(=O)=O)nc1C	MbtI inh 92, PV pol inh 65
Cc1cccc(NC(=O)Nc2cccc(C)c2)c1	none
COC(=O)c1cnc(NN2C(=O)C=C(C)C2=O)nc1C(F)(F)F	MbtI inh 53
COc1ccc(CC(=O)n2[nH]c(=O)cc(C)c2=O)cc1OC	MbtI inh 56
O=C1N=C(N2CCCCC2)S/C1=C\c1cccs1	none (no result: MbtI inh)
CNc1c(C(=O)c2ccc(F)cc2)sc(N)c1C#N	none
O=C1N=C(c2ccccc2)S/C1=C\c1cccs1	MbtI inh 100
COCCOC(=O)C1=C(C)NC(=S)NC1c1ccc(C)c(OC)c1 (stereo not drawn)	none
NC1(N)OC(CN2C(=O)c3ccccc3C2=O)CS1 (stereo not drawn)	none
O=C1OC2(O)c3ccccc3C(=O)N2c2ccccc21 (stereo not drawn)	none
c1ccc(CN(CCN(Cc2ccccn2)Cc2ccccn2)Cc2ccccn2)nc1	MenB inh 30 (no result: AID504770)
O=C(CSC1=NCCS1)OCN1C(=O)c2ccccc2C1=O	MenB inh 38
C#CCN1C(=O)C2C(C(=O)NC)C3C=CC2(O3)C1C(=O)NCc1ccc(OC)cc1 (stereo not drawn)	MenB inh 54
O=S(=O)(Nc1cc(C(F)(F)F)ccc1N1CCc2ccccc2C1)c1cccc2nonc12	none
c1ccc(CSc2nncn2-c2ccccc2)cc1	none (no result: MenB inh, PV pol inh)
C=CCN1C(=O)C2C(C(=O)NCc3ccccc3)C3C=CC2(O3)C1C(=O)NC(C)(C)C (stereo not drawn)	none
S=C(NCCN1CCOCC1)N1CCC(Cc2ccccc2)CC1	none
CCCCN(C)c1nnc(NC(=O)Nc2ccc(CC)cc2)s1	none
O=C1C(Sc2ncn[nH]2)=C/C(=N/S(=O)(=O)c2ccc(Cl)cc2)c2ccccc21	MbtI inh 95 (no result: MenB inh, PV pol inh)
N#Cc1c(-c2ccccc2)no[n+]1[O-]	PV pol inh 93.0 (no result: AID504770)
O=C(c1ccc(N2CCCc3ccccc32)s1)N1CCCC1	AID504770 -2.2
Cc1cc(N)c(O)cc1C	MbtI inh 100
CCOC(=O)c1c(-c2ccc(C)cc2)csc1NC(=O)c1cc(-c2ccc(Cl)cc2)on1	none (no result: MenB inh, AID504770, MbtI inh)
COC(=O)c1ccc2c(=O)[nH]c(COC(=O)c3cccnc3Nc3ccccc3OC)nc2c1	AID504770 -4
CCC(=O)Nc1ccc2nc(C3CC3)n(Cc3ccc(Cl)cc3)c(=O)c2c1	MenB inh 31
NC(=O)CC1C=CS(=O)(=O)C1 (stereo not drawn)	none (no result: MenB inh)
Nc1nc(NC(=O)CCC(=O)O)nn1-c1ccccc1	MenB inh 30
Cc1noc(C)c1COc1cccc(C(=O)N2CCc3ccccc32)c1	AID504770 -2.5
CCN(CC)P1(=S)N(c2ccccc2)N=C2C=C(C)c3ccccc3N21 (stereo not drawn)	PV pol inh 68
CC(C)n1cn[nH]c1=S	MbtI inh 59
O=C(Nc1cccc(-c2ccc(N3CCCC3)nn2)c1)c1ccccc1	none
Cc1nn(-c2ccccc2)c2c1P(=S)(N1CCOCC1)OC(c1ccccc1)=N2 (stereo not drawn)	PV pol inh 88
CNC(=S)N/N=C/c1cccc(Cl)c1	PV pol inh 13
Cc1ccc(S(=O)(=O)/N=C2/C=C(Sc3ncn[nH]3)C(=O)c3ccccc32)cc1	MbtI inh 87.7 (no result: MenB inh, PV pol inh)
COc1cc(/C=N/NC(N)=O)cc(Br)c1OC	none
CCc1cc(C(=O)O)n(C)n1	MenB inh 29
OC(COc1ccc2cc(Br)ccc2c1)Cn1cccn1 (stereo not drawn)	MenB inh 28 (no result: MbtI inh)
CCC(=O)Nc1nc2c(s1)CSc1ccccc1-2	MbtI inh 96
CCOc1ccc(C(=S)N(C)C)cc1	MbtI inh 78
CCCN(Cc1nnc(-c2ccco2)o1)C(=O)c1cccnc1SCc1c(C)noc1C	PV pol inh 89.0
Cc1ccc(N(CC(=O)Nc2cc(C)ccc2C)S(=O)(=O)c2c(C)nn(C)c2C)cc1	none
Cc1ccc2c(CC(=O)NCc3ccccc3)coc2c1C	PV pol inh 1.0 (no result: MenB inh, AID504770, MbtI inh)
CC1CCCCN1C(=O)c1ccc2c(=O)n3c(nc2c1)CCCCC3 (stereo not drawn)	none (no result: MenB inh, MbtI inh, PV pol inh)
Cc1cn(C2CC(O)C(CO)O2)c(=O)[nH]c1=O (stereo not drawn)	none
CCc1cc(=O)oc2cc(OCC(=O)c3ccc(F)cc3)ccc12	none (no result: MenB inh)
Cn1ncc(S(=O)(=O)Cc2ccccc2)c(Cl)c1=O	MbtI inh 90.1
O=C(Nc1ccc2c(c1)OCCO2)C1CCCN(S(=O)(=O)Cc2ccccc2)C1 (stereo not drawn)	MenB inh 56
CCc1ccc(CN2CCC(N3CCCCC3)CC2)cc1	none (no result: MbtI inh)
